Reference: PubChem BioAssay AID1159580 (chemical genetic matrix, 2015)
The campaign covered roughly 5,500 compounds. About 2,000 (36%) were called active. Another 18% or so got no clear call; they are omitted. No stated cut-off is given here; in the data, active means normalized growth mostly below about 0.91 (no sharp cut-off); inconclusive means no clear call, values can overlap the other calls; inactive means mostly above about 0.92. Some of the results follow.

Test: chemical genetic growth profiling, strain panel (AID 1159580);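 further: tested at 20 µM; growth read once vehicle control cultures reached saturation at 30 °C; 1 = growth at the plate median or of vehicle wells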
Conditions: S. cerevisiae deletion strains, growth OD

Measured: normalized growth

COc1cc(N)c(Cl)cc1C(=O)NC1CCN(Cc2ccccc2)CC1
inactive: locus YAL013W, strain DEP1, stronger effect = lower value 0.997 | locus YAL021C, strain ccr4, stronger effect = lower value 1 | locus YAL026C, strain drs2, stronger effect = lower value 1 | locus YAL030W, strain snc1, stronger effect = lower value 1 | locus YBL061C, strain skt5, stronger effect = lower value 0.997 | locus YBR009C, strain hhf1, stronger effect = lower value 0.999 | locus YBR021W, strain FUR4, stronger effect = lower value 1.07 | locus YBR023C, strain chs3, stronger effect = lower value 0.995 | locus YBR171W, strain sec66, stronger effect = lower value 0.999 | locus YBR229C, strain ROT2, stronger effect = lower value 0.988 | locus YBR231C, strain swc5, stronger effect = lower value 1 | locus YBR279W, strain paf1, stronger effect = lower value 0.999 | locus YCL011C, strain gbp2, stronger effect = lower value 0.994 | locus YCL016C, strain dcc1, stronger effect = lower value 1 | locus YCL029C, strain bik1, stronger effect = lower value 0.962 | locus YCL061C, strain MRC1, stronger effect = lower value 0.984 | locus YCL069W, strain vba3, stronger effect = lower value 0.993 | locus YCR088W, strain abp1, stronger effect = lower value 0.993 | locus YDL005C, strain med2, stronger effect = lower value 0.996 | locus YDL035C, strain GPR1, stronger effect = lower value 1 | locus YDL040C, strain nat1, stronger effect = lower value 0.992 | locus YDL074C, strain BRE1, stronger effect = lower value 0.97 | locus YDL101C, strain DUN1, stronger effect = lower value 0.981 | locus YDL134C, strain PPH21, stronger effect = lower value 0.999 | locus YDL185W, strain tfp1, stronger effect = lower value 0.954 | locus YDL192W, strain arf1, stronger effect = lower value 0.992 | locus YDR001C, strain nth1, stronger effect = lower value 0.999 | locus YDR069C, strain doa4, stronger effect = lower value 0.992 | locus YDR101C, strain arx1, stronger effect = lower value 0.982 | locus YDR137W, strain rgp1, stronger effect = lower value 1.01 | locus YDR150W, strain NUM1, stronger effect = lower value 0.987 | locus YDR159W, strain sac3, stronger effect = lower value 1 | locus YDR162C, strain NBP2, stronger effect = lower value 0.996 | locus YDR195W, strain ref2 0.986 | locus YDR297W, strain sur2, stronger effect = lower value 0.994 | locus YDR318W, strain mcm21, stronger effect = lower value 0.981 | locus YDR334W, strain swr1, stronger effect = lower value 0.998 | locus YDR335W, strain msn5, stronger effect = lower value 0.986 | locus YDR388W, stronger effect = lower value 0.993 | locus YDR392W, strain spt3, stronger effect = lower value 0.995 | locus YDR502C, strain sam2, stronger effect = lower value 1.01 | locus YEL003W, strain gim4, stronger effect = lower value 0.999 | locus YEL037C, strain rad23, stronger effect = lower value 0.996 | locus YEL061C, strain CIN8 (second series), stronger effect = lower value 0.998 | locus YEL061C, strain CIN8, stronger effect = lower value 0.995 | locus YER015W, strain faa2, stronger effect = lower value 1 | locus YER016W, strain bim1, stronger effect = lower value 0.994 | locus YER110C, stronger effect = lower value 0.995 | locus YER111C, strain swi4, stronger effect = lower value 0.991 | locus YER155C, strain BEM2 (second series), stronger effect = lower value 0.988 | locus YER155C, strain BEM2, stronger effect = lower value 0.982 | locus YER167W, strain BCK2, stronger effect = lower value 0.996 | locus YFR010W, strain ubp6, stronger effect = lower value 0.999 | locus YGL078C, strain dbp3, stronger effect = lower value 0.996 | locus YGL086W, strain mad1, stronger effect = lower value 1 | locus YGL167C, strain pmr1, stronger effect = lower value 1 | locus YGL173C, strain kem1, stronger effect = lower value 0.998 | locus YGL227W, strain vid30, stronger effect = lower value 0.998 | locus YGL240W, strain doc1, stronger effect = lower value 0.997 | locus YGL248W, strain PDE1, stronger effect = lower value 1 | locus YGL253W, strain hxk2, stronger effect = lower value 0.992 | locus YGR078C, strain PAC10, stronger effect = lower value 0.982 | locus YGR135W, strain pre9, stronger effect = lower value 0.998 | locus YGR229C, strain SMI1, stronger effect = lower value 1.02 | locus YGR252W, strain gcn5, stronger effect = lower value 1.15 | locus YHR013C, strain ard1, stronger effect = lower value 0.996 | locus YHR027C, strain rpn1, stronger effect = lower value 1 | locus YHR030C, strain SLT2, stronger effect = lower value 0.996 | locus YHR079C, strain IRE1 (second series), stronger effect = lower value 0.977 | locus YHR094C, strain hxt1, stronger effect = lower value 0.974 | locus YHR129C, strain ARP1, stronger effect = lower value 0.993 | locus YHR142W, strain chs7, stronger effect = lower value 0.993 | locus YHR200W, strain rpn10, stronger effect = lower value 0.989 | locus YIL066C, strain RNR3, stronger effect = lower value 0.98 | locus YIL073C, strain SPO22, stronger effect = lower value 0.997 | locus YIL125W, strain kgd1, stronger effect = lower value 0.997 | locus YIR030C, strain dcg1, stronger effect = lower value 0.988 | locus YJL092W, strain hpr5, stronger effect = lower value 0.987 | locus YJL095W, strain BCK1 (second series), stronger effect = lower value 0.998 | locus YJL095W, strain BCK1, stronger effect = lower value 0.999 | locus YJL115W, strain asf1, stronger effect = lower value 0.987 | locus YJL129C, strain trk1, stronger effect = lower value 0.992 | locus YJL134W, strain LCB3, stronger effect = lower value 0.998 | locus YJL154C, strain vps35, stronger effect = lower value 1 | locus YJL164C, strain tpk1, stronger effect = lower value 1 | locus YJL166W, strain qcr8, stronger effect = lower value 0.996 | locus YJL168C, strain set2, stronger effect = lower value 0.99 | locus YJL187C, strain SWE1 (second series), stronger effect = lower value 0.966 | locus YJL187C, strain SWE1, stronger effect = lower value 0.99
